Assay results reported in PubChem BioAssay (NCATS).
Where “and” joins values, the source holds several entries; their conditions need not be identical. Identical values can stand only once. Records with an inconclusive call do not appear. Where a call stands in place of a potency, no number is given. Calls of active or inactive are those of the source. Unless noted, calls follow the shape of the full dose curve.

Tests used:
[1] = MultiTox-Fluor Cytotoxicity Assay - LYMP1-001 - Live Cells (AID 947; active = well fitted curve in the direction sought with a large enough effect; an effect the other way counts as inactive or inconclusive)
[2] = Cell Viability - LYMP2-015 (AID 971; active = well fitted curve in the direction sought with a large enough effect; an effect the other way counts as inactive or inconclusive;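 also: cells exposed to compound for 24 h; nearly all actives have a fitted effect of over 55% in size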)
How it was run: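 Cells are seeded at 2500 per well and incubated 5 hr at 37 C. Compounds are added across a concentration series for 24 hr at 37 C. CellTiter-Glo is added, and luminescence is read after 30 min at room temperature.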

[3] = Cell Viability - LYMP2-024 (AID 988; active = well fitted curve in the direction sought with a large enough effect; an effect the other way counts as inactive or inconclusive; also: nearly all actives have a fitted effect of over 60% in size)
How it was run: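 qHTS cytotoxicity, human lymphoblastoid line, complete medium; 24 h cpd treatment, 37 C; CellTiter-Glo ATP luminescence readout; tetraoctylammonium bromide positive control; AC50 via Hill fit.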

[4] = target: Estrogen receptor (Homo sapiens) (UniProt P03372); test: qHTS assay for small molecule antagonists of estrogen receptor alpha signaling (AID 588513; active = well fitted curve in the direction sought with a large enough effect in the signal ratio, with a control signal flat, not every such curve was filed as active; the % refers to the signal ratio)
How it was run: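 ER-alpha-UAS-bla GripTite HEK 293 cells in 2% charcoal/dextran-treated FBS medium; compounds titrated (1:2, duplicate), then stimulated with 0.5 nM 17-beta-estradiol for 18 h at 37C. CCF4 beta-lactamase fluorescence; Hill-fit IC50 and efficacy.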

[5] = target: Peroxisome proliferator-activated receptor delta (Homo sapiens) (UniProt Q03181); test: qHTS assay for small molecule agonists of peroxisome proliferator-activated receptor delta signaling (AID 588534)
How it was run: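 Agonist-mode qHTS; reporter cells, 5 hrs 37 C pre-incubation; compound titration, 18 hrs 37 C; CCF4 dye, 2 hrs RT; fluorescence read. EC50/efficacy via Hill fit.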

[6] = qHTS assay for small molecule antagonists of peroxisome proliferator-activated receptor delta signaling (AID 588535; active = well fitted inhibition curve with a large enough effect in the signal ratio, with a control signal flat, not every such curve was filed as active; the % refers to the signal ratio;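 as to max response: cells co-treated with a PPAR-delta agonist as stimulator during compound exposure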); conditions: HEK293T PPARd-UAS-bla, beta-lactamase FRET ratio, 18 h; 460 nm channel
How it was run: (§1)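 Inhibition of PPAR-delta response element-driven beta-lactamase expression is measured in HEK293T cells exposed to a compound titration series for 18 hrs at 37 C. Half-maximal inhibition comes from Hill equation fitting.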

[7] = target: Peroxisome proliferator-activated receptor gamma (Homo sapiens) (UniProt P37231); test: qHTS assay for small molecule agonists of peroxisome proliferator-activated receptor gamma signaling (AID 588536; active = well fitted curve in the direction sought with a large enough effect in the signal ratio, with a control signal flat, not every such curve was filed as active; the % refers to the signal ratio)
How it was run: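 Cells were plated and held 6–6.5 h at 37 C, then compounds were added as a titration series. After a further 16 h, CCF4 dye was loaded for 2 h at room temperature and emission at 460/530 nm recorded.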

[8] = target: Vitamin D3 receptor (Homo sapiens) (UniProt P11473); test: qHTS assay for small molecule antagonists of vitamin D receptor signaling (AID 588541);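 also: receptor activated by calcitriol during compound treatment; series mostly up to about 77 µM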
How it was run: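 VDR-UAS-bla HEK293T cells (2000/well, 2% charcoal-stripped FBS) were treated with titrated compounds plus 1-alpha,25-dihydroxyvitamin D3 (50 nM or 3 nM final) for 16 h at 37 C. CCF4 beta-lactamase fluorescence was read; Hill fits gave IC50.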

[9] = target: Thyroid hormone receptor beta (Homo sapiens) (UniProt P10828); test: qHTS assay for small molecule agonists of thyroid hormone receptor beta signaling (AID 588545)
How it was run: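 TR-UAS-bla-GripTite HEK 293 cells in medium with 2% charcoal/dextran FBS, 0.1 mM NEAA and 1 mM sodium pyruvate were treated with titrated compounds for 18 hrs at 37 C. Beta-lactamase reporter was read with CCF4 dye (ex 405, em 460/530 nm); EC50 from Hill fits.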

[10] = target: Voltage-gated inwardly rectifying potassium channel KCNH2 (Homo sapiens) (UniProt Q12809); test: qHTS Assay for Small Molecule Inhibitors of the Human hERG Channel Activity (AID 588834; active = well fitted curve in the direction sought with a large enough effect; an effect the other way counts as inactive or inconclusive;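 also: top concentration of the series differs between compounds; lower thallium flux fluorescence means stronger hERG block; nearly all actives have a fitted effect of over 50% in size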)
How it was run: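 Thallium serves as surrogate for K+ influx through BacMam-delivered hERG in U2OS cells. Compounds are added for about 10 minutes after dye loading; stimulation buffer then starts flux, monitored kinetically on FDSS.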

[11] = qHTS assay for small molecule activators of the p53 signaling pathway (AID 651743; active = well fitted activation curve with a large enough effect in the signal ratio, not every such curve was filed as active; the % refers to the signal ratio; also: series mostly up to about 92 µM); conditions: HCT-116 p53RE-bla, beta-lactamase FRET ratio, 16 h; activation: stronger effect = higher value
How it was run: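 Agonist-mode quantitative HTS in HCT-116 cells carrying a p53-response-element beta-lactamase reporter; 16 h compound treatment at 37 C, then FRET substrate loading for 2 h at room temperature and fluorescence read.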

[12] = qHTS assay for small molecule activators of the nuclear factor-kappa B (NF-kB) signaling pathway (AID 651749; active = well fitted activation curve with a large enough effect in the signal ratio; the % refers to the signal ratio; also: series mostly up to about 77 µM); conditions: NF-kB-bla ME-180 cells, beta-lactamase FRET ratio, 16 h; stronger effect = higher value
How it was run: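 Human ME-180 cervical cells with an NF-kB-bla construct; compounds added via 23 nL pin transfer, DMSO as vehicle; incubation 16 hr. Reporter activity measured by FRET disruption.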

[13] = target: Glucocorticoid receptor (Homo sapiens) (UniProt P04150); test: qHTS assay for small molecule agonists of glucocorticoid receptor signaling (AID 588532; active = well fitted curve in the direction sought with a large enough effect in the signal ratio, with a control signal flat; the % refers to the signal ratio); conditions: HeLa MMTV-bla, beta-lactamase ratio, agonist, 18 h; stronger effect = higher value; percent of dexamethasone control, DMSO zero
How it was run: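 Titration series, up to 92 uM, applied to GRE-bla HeLa cells for 18 h at 37 C. Detection by CCF4 FRET substrate after 2 h at RT.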

[14] = target: Glucocorticoid receptor (Homo sapiens) (UniProt P04150); test: qHTS assay for small molecule antagonists of glucocorticoid receptor signaling (AID 588533; active = well fitted inhibition curve with a large enough effect in the signal ratio, with a control signal flat, not every such curve was filed as active; the % refers to the signal ratio;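 also: cells stimulated with 2 nM dexamethasone as agonist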)
How it was run: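 Antagonist-mode qHTS: compound titrations added to GRE-bla HeLa cells, then dexamethasone 2 nM final; 18 h, 37 C. CCF4 FRET fluorescence normalized to dexamethasone and DMSO; IC50 from Hill fit.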

[15] = target: Thyroid hormone receptor beta (Homo sapiens) (UniProt P10828); test: qHTS assay for small molecule antagonists of thyroid hormone receptor beta signaling (AID 588547; active = well fitted inhibition curve with a large enough effect in the signal ratio, with a control signal flat, not every such curve was filed as active; the % refers to the signal ratio;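 also: cells stimulated with 0.4 nM T3 agonist during compound exposure; series mostly up to about 77 µM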); conditions: TR-UAS-bla HEK293, beta-lactamase ratio, antagonist mode, 18 h
How it was run: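 TR-UAS-bla GripTite HEK293 cells in 2% charcoal/dextran FBS medium were preincubated 4 h at 37 C, given compound (0.59 nM to 92 uM) plus 0.4 nM T3 (final) for 18 h, then CCF4 for 2 h at RT; Hill fit gave IC50.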

[16] = qHTS assay for small molecule agonists of the antioxidant response element (ARE) signaling pathway (AID 651741; active = well fitted activation curve with a large enough effect in the signal ratio; the % refers to the signal ratio)
How it was run: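 Reporter: beta-lactamase under ARE, stably in HepG2. Exposure: 16 h, 37 C, compounds delivered in DMSO by pin tool after 5 h cell preincubation. Readout: FRET substrate fluorescence after 2 h at RT.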

[17] = qHTS assay for small molecule disruptors of the mitochondrial membrane potential - 1 hr assay (AID 651754); also: nearly all actives have a fitted effect of over 35% in size; also: potency is read from the fitted curve at half-maximal effect
How it was run: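 Loss of mitochondrial potential shifts the cationic dye from red mitochondrial aggregates to green cytoplasmic monomers. Cells (HepG2) are treated with compound for 1 hr before a 30 min dye incubation at 37C.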

[18] = target: Bile acid receptor (Homo sapiens) (UniProt Q96RI1); test: qHTS assay for small molecule agonists of farnesoid X receptor signaling (AID 588527); conditions: HEK293T FXR-UAS-bla, beta-lactamase ratio, 16 h; stronger effect = higher value; also: series mostly up to about 77 µM
How it was run: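 FXR-UAS-bla HEK293T cells (10% dialyzed FBS) preincubated 5-7 h at 37 C, then compounds at up to 92 uM for 16 h at 37 C. CCF4 beta-lactamase read-out after 2 h RT. Normalized to chenodeoxycholic acid (100 uM) and DMSO; Hill fit gave EC50 and efficacy.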

[19] = target: Peroxisome proliferator-activated receptor delta (Homo sapiens) (UniProt Q03181); test: qHTS assay for small molecule antagonists of peroxisome proliferator-activated receptor delta signaling (AID 588535);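 as to max response: cells co-treated with a PPAR-delta agonist as stimulator during compound exposure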
How it was run: as §1

[20] = target: Peroxisome proliferator-activated receptor gamma (Homo sapiens) (UniProt P37231); test: qHTS assay for small molecule antagonists of peroxisome proliferator-activated receptor gamma signaling (AID 588537; active = well fitted inhibition curve with a large enough effect in the signal ratio, with a control signal flat, not every such curve was filed as active; the % refers to the signal ratio;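 also: reporter cells co-stimulated with 50 nM rosiglitazone agonist during compound treatment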)
How it was run: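 Compounds are tested as concentration series for inhibition of rosiglitazone-driven (50 nM) reporter expression in GeneBLAzer PPAR-gamma-UAS-bla HEK293 cells. After 16 h at 37 C, CCF4 substrate is added for 2 h at room temperature and blue/green fluorescence is measured.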

Peroxisome proliferator-activated receptor delta (Homo sapiens), sequence (Q03181 whole entry, looked up): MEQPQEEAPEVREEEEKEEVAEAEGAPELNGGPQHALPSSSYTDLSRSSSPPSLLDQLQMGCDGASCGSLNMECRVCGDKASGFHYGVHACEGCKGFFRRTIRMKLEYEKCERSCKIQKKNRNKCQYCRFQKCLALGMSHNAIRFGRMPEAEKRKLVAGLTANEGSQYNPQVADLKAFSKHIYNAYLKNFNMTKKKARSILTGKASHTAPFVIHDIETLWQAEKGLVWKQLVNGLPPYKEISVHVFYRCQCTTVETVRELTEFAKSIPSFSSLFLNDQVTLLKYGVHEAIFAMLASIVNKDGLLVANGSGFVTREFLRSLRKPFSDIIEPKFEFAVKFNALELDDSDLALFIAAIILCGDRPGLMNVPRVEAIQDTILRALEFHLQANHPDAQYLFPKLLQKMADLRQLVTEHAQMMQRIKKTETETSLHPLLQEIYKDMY
Thyroid hormone receptor beta (Homo sapiens), sequence (P10828 whole entry, looked up): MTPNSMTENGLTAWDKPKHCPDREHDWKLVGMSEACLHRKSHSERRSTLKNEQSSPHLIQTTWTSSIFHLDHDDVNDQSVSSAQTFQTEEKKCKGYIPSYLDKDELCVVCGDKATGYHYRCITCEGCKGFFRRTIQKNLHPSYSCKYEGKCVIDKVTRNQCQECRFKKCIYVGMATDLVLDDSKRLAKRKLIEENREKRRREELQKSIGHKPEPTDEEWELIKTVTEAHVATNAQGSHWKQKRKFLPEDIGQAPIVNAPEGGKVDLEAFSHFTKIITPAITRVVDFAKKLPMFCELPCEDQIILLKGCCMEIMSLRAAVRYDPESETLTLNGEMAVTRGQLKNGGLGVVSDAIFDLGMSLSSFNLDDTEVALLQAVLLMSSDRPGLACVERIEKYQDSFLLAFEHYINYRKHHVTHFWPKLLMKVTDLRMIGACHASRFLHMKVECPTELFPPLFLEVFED
Estrogen receptor (Homo sapiens), sequence (P03372 whole entry, looked up): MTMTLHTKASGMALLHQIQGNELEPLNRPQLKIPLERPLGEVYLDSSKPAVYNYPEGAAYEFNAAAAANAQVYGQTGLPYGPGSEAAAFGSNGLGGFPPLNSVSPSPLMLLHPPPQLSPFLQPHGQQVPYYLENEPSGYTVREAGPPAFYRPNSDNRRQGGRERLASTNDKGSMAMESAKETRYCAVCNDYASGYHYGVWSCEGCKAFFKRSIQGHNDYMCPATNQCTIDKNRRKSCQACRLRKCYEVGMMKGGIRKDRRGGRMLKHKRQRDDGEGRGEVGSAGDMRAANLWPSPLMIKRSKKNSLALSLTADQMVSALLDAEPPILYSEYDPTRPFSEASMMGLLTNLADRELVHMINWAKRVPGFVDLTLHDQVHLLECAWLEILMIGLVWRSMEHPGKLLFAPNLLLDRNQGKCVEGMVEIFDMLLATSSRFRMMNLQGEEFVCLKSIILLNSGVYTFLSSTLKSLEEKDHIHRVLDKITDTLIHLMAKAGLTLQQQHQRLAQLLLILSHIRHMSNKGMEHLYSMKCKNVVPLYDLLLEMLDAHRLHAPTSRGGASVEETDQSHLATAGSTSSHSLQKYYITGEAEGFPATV
Vitamin D3 receptor (Homo sapiens), sequence (P11473 whole entry, looked up): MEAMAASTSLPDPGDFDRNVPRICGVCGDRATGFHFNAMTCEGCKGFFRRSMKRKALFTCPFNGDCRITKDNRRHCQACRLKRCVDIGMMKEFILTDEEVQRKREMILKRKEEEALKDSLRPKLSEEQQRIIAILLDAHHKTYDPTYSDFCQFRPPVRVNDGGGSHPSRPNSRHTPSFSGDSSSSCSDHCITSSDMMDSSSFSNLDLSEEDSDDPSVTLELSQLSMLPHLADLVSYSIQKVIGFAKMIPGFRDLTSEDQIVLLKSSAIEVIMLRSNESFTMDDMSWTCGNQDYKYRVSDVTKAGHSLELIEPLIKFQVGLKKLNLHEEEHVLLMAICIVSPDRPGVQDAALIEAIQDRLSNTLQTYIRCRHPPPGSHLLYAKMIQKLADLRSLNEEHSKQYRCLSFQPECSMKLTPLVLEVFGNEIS
Peroxisome proliferator-activated receptor gamma (Homo sapiens), sequence (P37231 whole entry, looked up): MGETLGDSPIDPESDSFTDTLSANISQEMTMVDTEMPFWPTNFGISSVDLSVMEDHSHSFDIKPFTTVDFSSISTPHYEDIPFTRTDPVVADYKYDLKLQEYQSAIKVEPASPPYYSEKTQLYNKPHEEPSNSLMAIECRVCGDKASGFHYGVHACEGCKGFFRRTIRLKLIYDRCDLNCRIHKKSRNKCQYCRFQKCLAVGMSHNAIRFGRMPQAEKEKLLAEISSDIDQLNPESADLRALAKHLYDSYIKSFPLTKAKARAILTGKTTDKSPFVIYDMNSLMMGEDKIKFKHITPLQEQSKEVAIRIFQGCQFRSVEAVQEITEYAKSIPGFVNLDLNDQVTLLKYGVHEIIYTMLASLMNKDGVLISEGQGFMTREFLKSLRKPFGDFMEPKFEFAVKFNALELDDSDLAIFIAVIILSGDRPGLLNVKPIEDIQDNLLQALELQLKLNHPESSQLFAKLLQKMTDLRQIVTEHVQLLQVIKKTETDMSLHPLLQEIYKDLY
Voltage-gated inwardly rectifying potassium channel KCNH2 (Homo sapiens), sequence (Q12809 whole entry, looked up): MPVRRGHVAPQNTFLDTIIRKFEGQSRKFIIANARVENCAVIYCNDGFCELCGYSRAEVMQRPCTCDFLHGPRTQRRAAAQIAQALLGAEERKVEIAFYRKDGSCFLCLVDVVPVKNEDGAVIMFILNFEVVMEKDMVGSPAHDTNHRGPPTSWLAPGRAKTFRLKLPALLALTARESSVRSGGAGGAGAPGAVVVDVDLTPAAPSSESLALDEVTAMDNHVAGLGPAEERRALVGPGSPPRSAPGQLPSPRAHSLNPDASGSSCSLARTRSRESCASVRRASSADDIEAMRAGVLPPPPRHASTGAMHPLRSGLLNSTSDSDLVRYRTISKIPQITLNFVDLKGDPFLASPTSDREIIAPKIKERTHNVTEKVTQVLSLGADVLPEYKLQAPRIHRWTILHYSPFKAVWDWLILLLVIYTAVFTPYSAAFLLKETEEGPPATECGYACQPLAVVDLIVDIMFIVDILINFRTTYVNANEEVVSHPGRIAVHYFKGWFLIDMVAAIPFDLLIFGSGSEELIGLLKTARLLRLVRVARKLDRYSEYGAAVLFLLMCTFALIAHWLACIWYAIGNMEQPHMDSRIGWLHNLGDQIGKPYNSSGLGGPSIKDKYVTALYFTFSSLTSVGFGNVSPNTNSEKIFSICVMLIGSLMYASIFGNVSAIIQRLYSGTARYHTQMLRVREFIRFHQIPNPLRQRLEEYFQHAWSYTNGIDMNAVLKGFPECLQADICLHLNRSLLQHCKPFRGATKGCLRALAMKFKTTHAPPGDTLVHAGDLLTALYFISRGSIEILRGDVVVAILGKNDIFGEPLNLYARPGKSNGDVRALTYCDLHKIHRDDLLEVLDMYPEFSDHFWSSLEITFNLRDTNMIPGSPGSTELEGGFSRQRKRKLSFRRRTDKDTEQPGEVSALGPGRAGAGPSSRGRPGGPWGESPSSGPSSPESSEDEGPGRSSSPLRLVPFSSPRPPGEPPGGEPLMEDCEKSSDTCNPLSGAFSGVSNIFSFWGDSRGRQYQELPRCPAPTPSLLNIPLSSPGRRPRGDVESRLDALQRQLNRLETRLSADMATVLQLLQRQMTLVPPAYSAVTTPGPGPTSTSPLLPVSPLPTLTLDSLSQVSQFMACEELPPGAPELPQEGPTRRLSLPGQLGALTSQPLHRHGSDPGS
Bile acid receptor (Homo sapiens), sequence (Q96RI1 whole entry, looked up): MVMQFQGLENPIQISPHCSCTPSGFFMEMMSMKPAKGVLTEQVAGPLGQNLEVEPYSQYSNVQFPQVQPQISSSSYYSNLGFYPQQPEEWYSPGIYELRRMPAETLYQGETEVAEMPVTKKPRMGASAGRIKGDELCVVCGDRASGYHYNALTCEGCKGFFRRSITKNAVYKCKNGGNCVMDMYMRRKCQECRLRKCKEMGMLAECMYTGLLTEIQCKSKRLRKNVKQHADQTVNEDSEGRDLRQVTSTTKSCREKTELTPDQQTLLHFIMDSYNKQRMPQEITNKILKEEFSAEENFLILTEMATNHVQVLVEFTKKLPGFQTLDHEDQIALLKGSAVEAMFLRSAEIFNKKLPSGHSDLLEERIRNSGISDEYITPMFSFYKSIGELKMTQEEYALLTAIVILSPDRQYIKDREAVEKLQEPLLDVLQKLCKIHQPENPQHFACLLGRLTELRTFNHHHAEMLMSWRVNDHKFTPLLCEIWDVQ
Glucocorticoid receptor (Homo sapiens), sequence (P04150 whole entry, looked up): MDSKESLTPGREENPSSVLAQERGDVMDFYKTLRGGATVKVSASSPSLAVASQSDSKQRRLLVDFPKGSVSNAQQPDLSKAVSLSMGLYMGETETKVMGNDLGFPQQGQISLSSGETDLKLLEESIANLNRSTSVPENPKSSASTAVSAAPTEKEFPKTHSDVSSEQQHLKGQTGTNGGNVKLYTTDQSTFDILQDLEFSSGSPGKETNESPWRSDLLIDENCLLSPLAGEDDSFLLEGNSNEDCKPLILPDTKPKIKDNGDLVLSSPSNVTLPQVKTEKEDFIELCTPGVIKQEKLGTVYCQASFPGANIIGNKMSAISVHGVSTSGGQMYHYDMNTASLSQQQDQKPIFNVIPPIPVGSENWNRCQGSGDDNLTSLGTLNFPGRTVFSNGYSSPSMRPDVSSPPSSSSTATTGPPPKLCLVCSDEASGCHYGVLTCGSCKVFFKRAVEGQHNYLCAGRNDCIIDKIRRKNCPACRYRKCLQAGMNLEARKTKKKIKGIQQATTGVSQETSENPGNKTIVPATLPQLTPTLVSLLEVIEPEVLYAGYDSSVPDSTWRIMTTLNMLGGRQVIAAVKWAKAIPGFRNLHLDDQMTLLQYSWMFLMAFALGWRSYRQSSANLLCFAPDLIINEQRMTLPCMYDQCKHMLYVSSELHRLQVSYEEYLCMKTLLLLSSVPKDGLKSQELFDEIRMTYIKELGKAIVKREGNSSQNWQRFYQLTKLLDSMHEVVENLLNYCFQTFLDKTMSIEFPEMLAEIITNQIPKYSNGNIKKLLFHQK

Compound | outcome [1] | Potency [2] | Potency [3] | Potency [4] | outcome [5] | max response [6] | outcome [7] | outcome [8] | Potency [9] | Potency [10] | activation [11] | activation [12] | activation [13] | outcome [14] | activity change % (negative = inhibition) [15] | Potency [16] | Potency [17] | activation [18] | outcome [19] | Potency [20]
O=[N+]([O-])c1ccc(Cl)c(Cl)c1Cl | inactive | inactive | inactive | inactive | inactive | -19.7% | inactive | inactive | inactive | inactive | -2.43% (inactive) | 0.972% (inactive) | – | – | – | – | – | – | – | –
CC(C)OC(=O)Cc1ccccc1 | inactive | inactive | inactive | inactive | – | – | inactive | inactive | inactive | inactive | -2.84% (inactive) | – | 0.809% (inactive) | inactive | -4.91% (inactive) | inactive | inactive | – | – | –
O=C(O)c1cc(Cl)ccc1Cl | inactive | inactive | inactive | – | inactive | 35.4% | – | inactive | inactive | inactive | -4.12% (inactive) | – | -4.37% (inactive) | inactive | 12.5% (inactive) | inactive | inactive | -1.21% (inactive) | inactive | –
CCCN(CCC)c1c([N+](=O)[O-])cc(C(F)(F)F)cc1[N+](=O)[O-] | – | inactive | inactive | inactive | inactive | 0.867% | inactive | inactive | inactive | – | – | -3.66% (inactive) and -3.44% (inactive) | – | – | 9.18% (inactive) and -4.26% (inactive) | – | inactive | 1.13% (inactive) | inactive | inactive
Cc1cccc(C)c1N | inactive | inactive | inactive | inactive | inactive | 17.3% | – | – | inactive | inactive | – | -1.09% (inactive) | 0.219% (inactive) | – | -2.91% (inactive) | inactive | inactive | -1.75% (inactive) | – | –
CN(C)C(=O)Cl | inactive | inactive | – | inactive | inactive | -22.3% | inactive | – | – | inactive | – | -0.0384% (inactive) | 12.7% (inactive) | inactive | -23.4% (inactive) | inactive | inactive | – | inactive | inactive
Clc1cccc(Cl)c1Cl | – | inactive | inactive | – | inactive | -24.3% | inactive | inactive | inactive | inactive | – | -0.304% (inactive) and 0.362% (inactive) | -0.532% (inactive) | inactive | -6.61% (inactive) and -16.3% (inactive) | inactive | inactive | – | inactive | inactive
Nc1ccc([N+](=O)[O-])cc1[N+](=O)[O-] | inactive | inactive | inactive | inactive | inactive | – | – | inactive | inactive | inactive | – | -1.37% (inactive) | – | inactive | 0.221% (inactive) | – | 18.8 µM (active) | – | – | inactive
O=[N+]([O-])c1ccc2c3c(cccc13)CC2 | – | inactive | inactive | inactive | – | 24.6% | inactive | inactive | inactive | – | -4.24% (inactive) and -1.29% (inactive) | -1.76% (inactive) and -1.52% (inactive) | -4.28% (inactive) and -4.51% (inactive) | inactive | -2.33% (inactive) and 7.31% (inactive) | – | 37.6 µM (active) | -0.314% (inactive) and -0.559% (inactive) | inactive | inactive
ClCC(Cl)Cl | inactive | inactive | inactive | – | inactive | -51.8% | inactive | inactive | – | inactive | -0.152% (inactive) | – | – | – | 8.38% (inactive) | inactive | inactive | – | inactive | –
CCCCOC(C)=O | inactive | inactive | inactive | inactive | inactive | 21.2% | inactive | – | inactive | inactive | -4.75% (inactive) | -1.17% (inactive) | – | – | 1.15% (inactive) | inactive | – | 1.21% (inactive) | inactive | inactive
